PubChem BioAssay (NCATS)
Where “and” joins values, the source holds several entries; their conditions need not be identical. Equal entries are not always repeated. Results filed as inconclusive are left out. Where a call stands in place of a potency, no number is given. Calls of active or inactive are those of the source. Calls come from the whole dose curve; as a rule, active = well fitted curve in the direction sought with a large enough effect; inconclusive = small, poorly fitted or top-dose-only effect, or another doubt; inactive = no such curve, though single readings can be large; an effect the other way counts as inactive or inconclusive.

molecular target: Guanine nucleotide-binding protein G(i) subunit alpha-1 (Homo sapiens) (UniProt P63096); assay: qHTS Assay for Inhibitors of RGS12 GoLoco Motif Activity (Green Fluorophore) (AID 879); conditions: Galphai1/FITC-RGS12 GoLoco peptide, fluorescence polarization; series mostly up to 57.1 µM;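 note: negative values mean loss of peptide binding seen as reduced polarization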
Sequence (P63096 whole entry, looked up): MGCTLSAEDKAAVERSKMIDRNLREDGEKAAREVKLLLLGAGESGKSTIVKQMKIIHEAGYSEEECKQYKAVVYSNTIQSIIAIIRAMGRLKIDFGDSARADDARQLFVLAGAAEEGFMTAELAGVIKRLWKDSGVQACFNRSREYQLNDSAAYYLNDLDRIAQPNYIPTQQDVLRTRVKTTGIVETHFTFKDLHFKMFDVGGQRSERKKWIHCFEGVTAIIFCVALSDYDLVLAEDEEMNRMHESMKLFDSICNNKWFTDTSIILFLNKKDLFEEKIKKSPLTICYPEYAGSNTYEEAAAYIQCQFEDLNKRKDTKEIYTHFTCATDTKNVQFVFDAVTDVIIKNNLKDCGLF
Method in brief: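 A drop in FITC polarization marked displacement of the FITC-tagged RGS12 GoLoco peptide (10 nM) from Gαi1 (50 nM). Compounds were incubated 10 min at room temperature in Tris pH 7.5 buffer containing 150 mM NaCl, 0.1 mM GDP and 0.05% NP40; unlabeled peptide titration served as control.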

SMILES | outcome
CN(C)c1cc2c(Nc3ccc4c(cnn4Cc4ccccc4)c3)ncnc2cn1 | inactive
CC(C)N(CCC(=O)c1ccc2ccccc2c1)Cc1ccccc1 | inactive
Cn1cnc2c(NCc3ccccc3)nc(NCCO)nc21 | inactive
NC(N)=NCCCCN=C(N)N | inactive
COc1ccccc1N1CCN(CCN2C(=O)CC3(CCCC3)CC2=O)CC1 | inactive
O=C1NC(c2cccc([N+](=O)[O-])c2)=CCN1c1ccccc1O | inactive
C[N+](C)(C)CCO | inactive
Brc1ccc([C@H]2CN3CCSC3=N2)cc1 | inactive

molecular target: Cytochrome P450 3A4 (Homo sapiens) (UniProt P08684); assay: qHTS Assay for Inhibitors and Substrates of Cytochrome P450 3A4 (AID 884); conditions: recombinant CYP3A4, Luciferin-PPXE luminescence; series mostly up to 57.1 µM; note: nearly all actives have a fitted effect of over 50% in size; note: potency is the fitted concentration of half-maximal effect
Sequence (P08684 whole entry, looked up): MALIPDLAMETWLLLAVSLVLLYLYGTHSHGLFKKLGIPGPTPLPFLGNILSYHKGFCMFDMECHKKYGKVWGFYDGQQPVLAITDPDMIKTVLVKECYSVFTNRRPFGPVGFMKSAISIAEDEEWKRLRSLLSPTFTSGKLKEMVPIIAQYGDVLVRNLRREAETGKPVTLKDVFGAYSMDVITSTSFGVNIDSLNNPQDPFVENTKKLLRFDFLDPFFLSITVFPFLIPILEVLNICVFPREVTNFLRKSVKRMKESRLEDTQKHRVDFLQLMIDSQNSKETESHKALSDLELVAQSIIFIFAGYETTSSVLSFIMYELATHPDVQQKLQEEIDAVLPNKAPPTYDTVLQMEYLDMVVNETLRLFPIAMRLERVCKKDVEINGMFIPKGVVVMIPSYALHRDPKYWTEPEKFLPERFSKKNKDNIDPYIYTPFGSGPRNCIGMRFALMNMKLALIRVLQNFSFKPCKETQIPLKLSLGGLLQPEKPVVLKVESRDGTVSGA
Method in brief: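 Luminescent readout of luciferin produced by CYP3A4 (20 nM) dealkylation of Luciferin-PPXE, 25 uM (its KM). NADPH-driven reaction ran 60 min at RT after 10 min compound preincubation; data scaled to 57 uM ketoconazole as 100% inhibition.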

SMILES | Potency
CN(C)c1cc2c(Nc3ccc4c(cnn4Cc4ccccc4)c3)ncnc2cn1 | 5.01 µM (active)
Brc1ccccc1-c1ccccc1 | inactive
C1=CC2C3C=CC(C3)C2C1 (stereo not given) | inactive
CC(C)C(C)(C)C(C)(C)C(C)(C)S | inactive
Oc1ccccc1 | inactive
CN(C(=O)C(Cl)Cl)c1ccc(OC(=O)c2ccco2)cc1 | inactive
CCCC(=O)c1cc(O)c(O)cc1O | inactive
CCOC(=O)NNc1nncc2ccccc12 | inactive
O=C(O)/C=C(\CC(=O)O)C(=O)O | inactive
O=C(NO)c1ccccc1 | inactive
C[N+](C)(C)CCO | 31.6 µM (active)

molecular target: Cytochrome P450 3A4 (Homo sapiens) (UniProt P08684); assay: qHTS Assay for Activators of Cytochrome P450 3A4 (AID 885); conditions: recombinant CYP3A4, Luciferin-PPXE luminescence, 60 min; series mostly up to 57.1 µM; note: nearly all actives have a fitted effect of over 65% in size
Method in brief: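 Activators are scored by enhanced luminescence from CYP3A4 conversion of luciferin-PPXE (25uM, equal to KM) to luciferin, after 60 min at RT with an NADPH-regenerating system.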

SMILES | Potency
CN(C)c1cc2c(Nc3ccc4c(cnn4Cc4ccccc4)c3)ncnc2cn1 | inactive
CC(C)N(CCC(=O)c1ccc2ccccc2c1)Cc1ccccc1 | inactive
Cn1cnc2c(NCc3ccccc3)nc(NCCO)nc21 | inactive
COc1ccccc1N1CCN(CCN2C(=O)CC3(CCCC3)CC2=O)CC1 | inactive
Brc1ccc([C@H]2CN3CCSC3=N2)cc1 | inactive

molecular target: Cytochrome P450 2D6 (Homo sapiens) (UniProt P10635); assay: qHTS Assay for Inhibitors and Substrates of Cytochrome P450 2D6 (AID 891); conditions: recombinant CYP2D6, luciferin-ME EGE luminescence; series mostly up to 57.1 µM; note: nearly all actives have a fitted effect of over 60% in size; note: potency is the fitted concentration of half-maximal effect
Sequence (P10635 whole entry, looked up): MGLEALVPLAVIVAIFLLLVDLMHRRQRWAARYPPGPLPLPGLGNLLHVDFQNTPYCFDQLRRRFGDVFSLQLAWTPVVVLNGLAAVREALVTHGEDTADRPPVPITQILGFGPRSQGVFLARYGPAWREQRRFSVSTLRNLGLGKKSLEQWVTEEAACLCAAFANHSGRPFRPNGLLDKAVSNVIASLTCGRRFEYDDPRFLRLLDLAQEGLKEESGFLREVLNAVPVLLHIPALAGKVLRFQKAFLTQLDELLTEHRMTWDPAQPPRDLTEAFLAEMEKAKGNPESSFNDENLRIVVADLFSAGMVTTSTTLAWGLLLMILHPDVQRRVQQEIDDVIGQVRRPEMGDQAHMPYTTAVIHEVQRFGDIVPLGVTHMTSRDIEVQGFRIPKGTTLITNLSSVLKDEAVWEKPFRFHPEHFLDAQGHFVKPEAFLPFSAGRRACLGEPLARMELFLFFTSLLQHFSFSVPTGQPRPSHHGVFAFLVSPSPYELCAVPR
Method in brief: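 Luminescent read-out of luciferin formed by 5 nM human CYP2D6 demethylating 30 uM Luciferin-ME EGE (Km level) over 60 min at room temperature after NADPH regeneration addition. Data normalized to full inhibition by 1.43 uM quinidine.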

SMILES | Potency
CC(C)N(CCC(=O)c1ccc2ccccc2c1)Cc1ccccc1 | 2 µM (active)
Cn1cnc2c(NCc3ccccc3)nc(NCCO)nc21 | 3.16 µM (active) and 1.26 µM (active)
O=C1NC(c2cccc([N+](=O)[O-])c2)=CCN1c1ccccc1O | inactive

system: not listed separately; assay: Confirmation and Secondary Assay for Modulators of Hemoglobin Beta Chain Splicing at IVS2 654 locus (AID 910); conditions: HeLa EGFP-654 splicing reporter, GFP fluorescence, 48 h; series mostly up to 46.1 µM;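 note: HeLa cells stably carrying EGFP split by mutant beta-globin IVS2-654 intron; per-well total GFP intensity by laser scanning cytometry after 2-day treatment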
Method in brief: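 Readout: per-well total peak green fluorescence (488 nm ex, 500–520 nm em) from objects 5–250 µm, reflecting correct splicing of an EGFP-654 reporter. Compounds were applied for 2 days at 37 °C to overnight-plated HeLa EGFP-654 cells; controls were DMSO and 500 nM IVS2-654 PNA.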

SMILES | outcome
NC(N)=NCCCCN=C(N)N | inactive
CCOC(=O)NNc1nncc2ccccc12 | inactive
O=C(O)/C=C(\CC(=O)O)C(=O)O | inactive
C[N+](C)(C)CCO | inactive

system: not listed separately; assay: qHTS Assay for Identification of Small Molecule Agonists for Thrombopoietin (TPO) Signaling Pathway (AID 917); conditions: TPO signaling pathway reporter cells, agonist qHTS, stimulated with TPO at its EC50; series mostly up to 38.5 µM
Method in brief: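 First, Ba/F3 cells with human TPO receptor were held overnight without IL-3. Next, compounds and TPO (26 pM final) were added. After 24 hrs at 37 C, luciferase detection reagent was added and luminescence measured following 10 min at room temperature.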

SMILES | outcome
Cn1cnc2c(NCc3ccccc3)nc(NCCO)nc21 | inactive
NC(N)=NCCCCN=C(N)N | inactive
O=C1NC(c2cccc([N+](=O)[O-])c2)=CCN1c1ccccc1O | inactive
C[N+](C)(C)CCO | inactive
